# A selection: hits, their analogues and other compounds. The true share with any hit is near 2.2%.
# Redox H2O2 prof: compounds producing H2O2 with reducing agent – biochemical, NIH compound library profiling, artefact control for MLSCN library redox annotation, primary screen; DTT-dependent redox cycling H2O2, phenol red/HRP absorbance; 100% = 100 µM peroxide control, 0% = buffer; activation, % at 10 µM; actives 0.03% (n = 200,000); AID 878;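 active = activation of at least 50% relative to the plate's high and low controls in the primary single-dose screen; inactive = activation below 50%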;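 also: compound incubated with DTT at 0.8 mM final as the reducing agent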
# Autophagy mod: autophagy modulation, high-content screen; calls only at 10 µM (by protocol); MEF GFP-LC3 puncta imaging; test concentration mostly 10 µM; actives 0.98% (n = 190,000);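 active = percentage of spot-positive cells more than 3 SD above its plate mean, without a fluorescence outlier flag or 80% toxicity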
# Arbovirus inh: arbovirus infection inhibition | actives 0.37% (n = 200,000) | inhibition, % at 10 µM | AID 1251 | arbovirus infection cell-based antiviral screen; in the data active = inhibition above about 30%
# Efa HMGR inh: E. faecalis class II HMG-CoA reductase inhibition | inhibition, % at 10 µM | actives 0.41% (n = 190,000) | AID 1066 | purified E. faecalis HMGR, NADPH absorbance 340 nm kinetic;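 active = inhibition above a set limit, the median over all tested compounds plus 3 SD, cut at about 9.5% in these data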;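 also: enzyme runs in reverse so mevalonate oxidation gives rising NADPH absorbance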
# p47phox inh: p47phox (human) inhibition; AID 1274; inhibition, % at 24.7 µM; actives 0.53% (n = 220,000); p47phox/p22phox peptide binding, fluorescence polarization, 2 h;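 active = inhibition above about 30%, limit read from the data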
# Target sequence (P14598 whole entry, looked up): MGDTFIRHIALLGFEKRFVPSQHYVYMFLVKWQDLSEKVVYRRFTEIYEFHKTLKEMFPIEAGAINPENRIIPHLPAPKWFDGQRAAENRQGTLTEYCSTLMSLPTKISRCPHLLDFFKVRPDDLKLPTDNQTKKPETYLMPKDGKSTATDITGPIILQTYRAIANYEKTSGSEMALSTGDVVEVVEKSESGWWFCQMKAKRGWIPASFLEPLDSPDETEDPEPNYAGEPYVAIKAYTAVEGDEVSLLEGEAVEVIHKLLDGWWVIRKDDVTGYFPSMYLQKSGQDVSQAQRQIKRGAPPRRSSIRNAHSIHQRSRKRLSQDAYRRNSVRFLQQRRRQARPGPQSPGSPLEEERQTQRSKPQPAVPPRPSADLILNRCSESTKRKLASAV
# Insulin prom up: MIN6 insulin promoter up-regulation; MIN6 insulin promoter-GFP reporter, high-content imaging; hits give high values; z-score at 5 µM; actives 0.3% (n = 190,000);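 active = z-score above 3 at 5 µM with at least 500 cells counted in the well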
# Numbers stand for hits; – = inactive; · = not tested or not shown; + = active, no number.
SMILES,Redox H2O2 prof,Autophagy mod,Arbovirus inh,Efa HMGR inh,p47phox inh,Insulin prom up
O=C(Nc1nc(-c2ccccc2)cs1)c1cccs1,–,–,74,–,–,–
NC(=O)C[n+]1ccc(/C=N/O)cc1,–,+,–,–,–,–
O=C(NN1CCCCC1)c1ccc(COc2ccc(Cl)cc2)cc1,–,–,–,–,–,–
O=C(NCC(=O)N(Cc1cccs1)C(C(=O)NC1CCCCC1)c1ccncc1)c1ccco1 (centres undefined),–,–,–,11,–,·
COc1ccc(C(=O)CSc2nc(SC)ns2)cc1OC,–,–,–,–,–,–
CCOc1ccc(NC(=O)CCC(=O)NNC(=O)COc2ccccc2C)cc1,–,+,–,–,–,–
COc1ccccc1NC(=O)CN1CCN(c2ccccc2)CC1,–,–,–,–,–,–
CCN1CCN(c2ncc(C(=O)Nc3cc(Cl)ccc3OC)c3ccccc23)CC1,–,+,–,–,–,–
Cc1ccc(C(=O)O)cc1NC(=S)NC(=O)c1ccc(-c2ccc(Cl)cc2)o1,·,·,·,·,–,–
CC1(C)C(=O)N(OCc2ccccc2)C(C)(C)C(=O)N1OCc1ccccc1,–,–,–,–,–,–
O=c1c2cccc3c(N4CCOCC4)ccc(c32)c2nc3ccccc3n12,·,·,·,·,·,9.8
COc1ccc(-c2noc(CSc3nc(-c4ccccc4)cc(=O)[nH]3)n2)cc1OC,–,–,52,–,–,–
CC(NCC(O)COC1CCC(C(C)(C)C)CC1)c1ccccc1 (centres undefined),–,+,–,–,–,–
Nc1nnn(CC(=O)N/N=C/c2ccc(Cl)cc2Cl)n1,·,·,·,·,–,–
Cc1ccc(C(=O)c2coc3c2C(=O)C(=O)c2ccccc2-3)cc1,–,–,–,–,–,–
COc1ccc(Nc2nc3ccc(C)cc3cc2C#N)c(OC)c1,–,–,–,–,–,–
Cc1ccc(CNCC(O)(c2ccc(F)cc2)c2ccc(F)cc2)cc1,–,–,–,–,–,·
O=C(Nc1nc(-c2ccccc2)ns1)c1cccs1,–,–,30,–,–,·
O=C(CSc1nnc(SCc2cccc3ccccc23)s1)N=Nc1c(O)[nH]c2ccccc12,–,–,–,–,32,–
COC(=O)c1c(N(S(C)(=O)=O)S(C)(=O)=O)sc2c1CCN(c1ncc(C(F)(F)F)cc1Cl)C2,–,–,48,–,–,·
Cn1cccc1Cc1nnc(SCC(=O)Nc2nc3ccccc3s2)n1CCc1ccccc1,–,+,–,–,–,–
O=C(Cn1c(=O)oc2ccccc21)NC(=O)NCc1ccco1,–,–,–,–,–,–
O=C(CC12CC3CC(CC(C3)C1)C2)NCC(=O)N1CCc2ccccc2C1,–,–,–,–,–,3.3
CCCc1nn(C)c(C(=O)Nc2cccc3ccccc23)c1Cl,–,+,–,–,–,–
O=C(CSc1ncc(-c2ccccc2)[nH]1)Nc1ccccc1,–,–,–,–,33,–
SMILES,Redox H2O2 prof,Autophagy mod,Arbovirus inh,Efa HMGR inh,p47phox inh,Insulin prom up
COCCNC(=O)CN(C(=O)c1ccc(N2CCCC2)nc1)c1ccccc1,–,+,–,–,–,–
CC(=O)c1ccc(NC(=S)NCCCn2ccnc2)cc1,–,–,–,–,–,–
CCN1CCC(C(=O)NC2CCCC2)(N(Cc2cccs2)C(=O)Cn2nnc3ccccc32)CC1,·,·,·,·,·,–
N/C(=N\OS(=O)(=O)c1ccc2ccccc2c1)c1ccccn1,–,–,–,–,–,–
O=C(N/N=C/c1ccc(-c2cccc([N+](=O)[O-])c2)o1)c1ccc([N+](=O)[O-])cc1,–,–,–,–,–,–
COc1ccc(NC(=O)c2c[nH]n3c(=O)cc(C4CCN(C(=O)OC(C)(C)C)CC4)nc23)cc1Cl,–,–,49,–,–,–
CCc1nnc(NC(=O)c2cc(S(=O)(=O)N3CCCCC3)ccc2N2CCOCC2)s1,–,+,–,–,–,–
CCn1ccc(C(=O)Nc2c(C)nn(Cc3c(F)c(F)c(F)c(F)c3F)c2C)n1,–,–,–,–,–,–
CCOC(=O)/C=c1\s/c(=C\c2ccc(C)cc2)c(=O)n1CC(=O)NCc1ccco1,·,–,–,–,–,–

# High-throughput results as filed in PubChem BioAssay.
